Measurements as given in PubChem BioAssay (EPA / NIEHS).
Activity calls are given as the source filed them. Rule for the calls: active = hit-call score of the fitted dose curve at least 0.9, where 1 is the maximum; inactive = score below 0.9.

Read-out: Lipoprotein lipase (LPL), LPL (gene 4023)
Experiment: LTEA_HepaRG_LPL: Life Technologies and Expression Analysis (LTEA) Assay for Lipoprotein lipase (LPL) using HepaRG (AID 2283515)
Details: mRNA level, 48 h; actives raise or lower the signal
Description: LTEA_HepaRG is a cell based, multiplexed-readout assay that uses HepaRG, a human liver cell line, with measurements taken at 48 hours after chemical dosing on a 96-well plate.LTEA_HepaRG_LPL is one of 102 assay component(s) measured in the LTEA HepaRG cell culture assay. It is a marker of Steatosis.Data from the assay component LTEA_HepaRG_LPL was analyzed into 1 endpoint. This assay endpoint, LTEA_HepaRG_LPL, was analyzed with bidirectional fitting relative to DMSO as the negative control and baseline of activity. Using a type of inducible reporter, measures of mRNA induction for gain or loss-of-signal activity can be used to understand regulation of transcription factor activity. To generalize the intended target to other relatable targets, this assay endpoint is annotated to the esterase intended target family, where the subfamily is lipase.
A total of 1060 chemcials from the ToxCast library were tested in eight-point concentration-response experiments. Cell culture and cytotoxicity assays were conducted at Thermo Fisher Scientific's Custom Services facility (Madison, WI). A single lot of human HepaRG cells (Thermo Fisher Scientific, Frederick, MD) was used for the cell culture experiments. 96-well format collagen type I coated plates of human HepaRG cells were prepared using established methods. Briefly, cryopreserved HepaRG cells were thawed, plated at a density of approximately 100,000 cells/well in HepaRG Thaw, Plate, and General Purpose media (HPRG770, Thermo Fisher Scientific), and incubated for 48 hours. 0.5% DMSO was selected as vehicle control to balance the requisite need of DMSO in HepaRG cultures to maintain differentiation (for example, baseline metabolism, proportions of hepatocytes vs. cholangiocytes), while enabling further hepatic receptor pathway activation (for example, PXR and CAR) in response to chemical exposure. 48 hours after plating, the culture medium was replaced with HepaRG Serum-Free Incudtion Media. Cells were exposed to each test chemical in duplicate and maintained in CO2 incubators for another 48 hours. Chemical plates were thawed to room temperature and 200x concentrations of treatment groups were prepared. 8-point conentration-reponse curves were made with the highest exposure at 100 uM, followed by half-log dilutions, all in 0.5% DMSO. Each test plate contained variouse controls, induction positive controls (1mM phenobarbital), cytotoxicity positive controls ([…] aflatoxin B1), vehicle controls (0.5% DMSO), and total lysis controls (0.5% DMSO). Cell morphology images were taken using an Essen IncuCyte FLR automated microscope, with six 96-well plates imaged in about 24 minutes. Images were captured and exported and JPEG files. Spent culture media was transfered to black-well plates for the LDH assay, and remaining media was sorted at -80 C for later use. Cells were treated with RLT buffer and frozen until shipped for gene expression analysis. Total RNA was isolated from the cell suspension in 75 uL of Buffer RLT (Qiagen, Germantown, MD 20874) by Quintiles/Expression Analysis (Durham, NC) using a custom isolation procedure. Total RNA from each plate well was transferred to a preamplification plate. Fluidigm's 96.96 Dynamic ArrayTM (Fluidigm, Amsterdam, the Netherlands) technology was used for gene expression analyses by quantitative reverse transcription polymerase chain reaction (qRT-PCR, performed by Quintiles/Expression Analysis, Durham, NC)89. Standard TaqManTM Assays (Applied Biosystems/ThermoFisher Scientific, Foster City, CA) were used to assess the expression of 93 genes selected based on their selectivity and sensitivity to important hepatic receptors known to be modulated by environmental chemicals; importance in human hepatocyte functionality; and hepatotoxicity. […]

SMILES | outcome | AC50
CCCCCCCCCCCCCCCS(=O)(=O)Oc1ccccc1 | inactive | 
CC(C)(C)c1ccc(O)c(C(C)(C)C)c1 | inactive | 
OCCC(F)(F)C(F)(F)C(F)(F)C(F)(F)C(F)(F)C(F)(F)F | inactive | 
O=[N+]([O-])c1ccc(O)cc1 | inactive | 
COc1ccc([N+](=O)[O-])cc1N | inactive | 
CCCCC(CC)COC(=O)CCCCC(=O)OCC(CC)CCCC (stereo not given) | inactive | 
CCCCCCC(=O)O | inactive | 
CCCCCCCC(=O)O | inactive | 
COCC(C)O (stereo not given) | inactive | 
Oc1cccc(O)c1 | inactive | 
CC(C)(C)CC(C)(C)c1ccc(O)c(-n2nc3ccccc3n2)c1 | inactive | 
C=C(C)C(=O)OCCC(F)(F)C(F)(F)C(F)(F)C(F)(F)C(F)(F)C(F)(F)F | inactive | 
CCCCCCCCOC(=O)CCCCCCCCC(=O)OCCCCCCCC | inactive | 
C#C[C@]1(O)CC[C@H]2[C@@H]3CCC4=CC(=O)CC[C@@H]4[C@H]3CC[C@@]21C | inactive | 
NC(=O)N(O)[C@@H]1C=C[C@H](Oc2cccc(Oc3ccc(F)cc3)c2)C1 |  | 50 µM (active)
OC1CCC(C2CCCCC2)CC1 (stereo not given) | inactive | 
ClC1=C(Cl)C(Cl)(Cl)C(Cl)=C1Cl | inactive | 
CC(C)(C)c1cccc(C(C)(C)C)c1O | inactive | 
OC1CCCCC1 | inactive | 
CC[C@H](C)[C@@H](C(=O)O)n1sc2ccccc2c1=O | inactive | 

SMILES | outcome | AC50
NC(=O)N1C(=O)C(C(=O)c2cc(Cl)cs2)c2cc(F)c(Cl)cc21 (stereo not given) |  | 90.6 µM (active)
CCCCCCCCC(=O)O | inactive | 
CCCCC(CC)COC(=O)CCCCC(=O)OCc1ccccc1 (stereo not given) | inactive | 
Oc1cc2ccccc2c2ccccc12 |  | 50 µM (active)
CCCOc1sc(C(=O)N2CCC(c3cc(CN)ccc3F)CC2)c(C)c1Br | inactive | 
O=C(OCCOCCOC(=O)c1ccccc1)c1ccccc1 | inactive | 
CC1=C(/C=C/C(C)=C/C=C/C(C)=C/C(=O)O)C(C)(C)CCC1 | inactive | 
O=c1c(-c2ccc(O)cc2)coc2cc(O)ccc12 | inactive | 
CC(C)(C)c1cc(C(C)(C)C)c(O)c(C(C)(C)C)c1 | inactive | 
CCN(CC)CCNc1ccc(CNC=O)c2sc3ccc(OC)cc3c(=O)c12 |  | 81.8 µM (active)
CC(=O)CC(C)(C)O | inactive | 
Cc1cc(C)c(O)c(C)c1 | inactive | 
CCc1nn(C2CCCCC2)c2cc(C3(C#N)CCC(C(=O)O)CC3)ccc12 (stereo not given) |  | 37.2 µM (active)
CCc1ccc(CCOc2ccc(CC3SC(=O)NC3=O)cc2)nc1 (stereo not given) |  | 9.92 µM (active)
OCCC(F)(F)C(F)(F)C(F)(F)C(F)(F)C(F)(F)C(F)(F)C(F)(F)C(F)(F)F | inactive | 
CC[C@H](c1ccc(O)cc1)[C@@H](CC)c1ccc(O)cc1 |  | 75.7 µM (active)
COC(=O)CCCCC(=O)OC | inactive | 
CC#C[C@]1(O)CC[C@H]2[C@@H]3CCC4=CC(=O)CCC4=C3[C@@H](c3ccc(N(C)C)cc3)C[C@@]21C |  | 76.2 µM (active)
Nc1cccc2c(N)cccc12 | inactive | 
c1ccc2c(c1)ccc1ccccc12 | inactive | 
